USP1-UAF1 inh – blocks the human USP1/UAF1 deubiquitinase complex. recombinant USP1/UAF1, Ub-Rhodamine cleavage fluorescence. AID 743255. 390,000 tested, 0.23% active. Potency, µM (titrated, usually from 57.1 µM), for inactives: at the top dose activity change, negative = inhibition, actives largely listed as inhibitors. O94782; active means well fitted inhibition curve with a large enough effect; inconclusive means small, poorly fitted or top-dose-only effect; inactive means no such curve, though single readings can be large or run the other way; further: potency means the concentration at half of the fitted maximal effect; on the % scale 0 is the no-effect control and ±100 the full control effect; nearly all actives have a fitted effect of over 60% in size
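Step one: compound is pinned into 1nM USP1/UAF1 in HEPES pH 7.8 buffer with TCEP. Step two: 15 min room-temperature incubation. Step three: Ub-Rho (150nM final) starts cleavage, tracked by fluorescence over six one-minute reads.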
TRHR ag – activates the human TRH receptor; TRHR cells, calcium flux fluo-8, FDSS agonist mode; activation, % at 2 µM; 360,000 tested, 0.18% active; further: 0% is about no effect
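Read-out: compound-evoked intracellular calcium rise in TRHR cells, fluo-8 dye, kinetic FDSS fluorescence at 1 s/cycle following a 10-cycle baseline. Cells cultured overnight before dye loading (30 min–1.5 h, RT).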
D1 potentiator – potentiators of human D1 dopamine receptor; P21728; AID 504651; HEK293 TREx D1 cells, calcium flux, dopamine EC20 potentiation; potentiation, % at 10 µM; 360,000 tested, 0.036% active; in the data active means potentiation above about 30%; further: 0% is about no effect
Target sequence (P21728 whole entry, looked up): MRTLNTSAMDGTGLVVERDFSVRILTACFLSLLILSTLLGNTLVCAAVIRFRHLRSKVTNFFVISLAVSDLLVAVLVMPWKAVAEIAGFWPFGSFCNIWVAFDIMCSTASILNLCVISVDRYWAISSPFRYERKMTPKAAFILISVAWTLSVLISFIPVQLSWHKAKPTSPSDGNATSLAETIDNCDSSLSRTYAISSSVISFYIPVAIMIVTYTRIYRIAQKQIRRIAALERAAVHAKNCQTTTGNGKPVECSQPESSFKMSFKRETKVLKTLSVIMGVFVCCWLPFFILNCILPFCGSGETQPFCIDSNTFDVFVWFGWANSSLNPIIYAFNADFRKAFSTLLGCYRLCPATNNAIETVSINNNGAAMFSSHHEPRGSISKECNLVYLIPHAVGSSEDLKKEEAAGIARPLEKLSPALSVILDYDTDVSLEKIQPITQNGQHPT
D1 ag – agonists of human D1 dopamine receptor; P21728; HEK293 T-REx D1 cells, calcium flux, agonist mode; activation, % at 2 µM; 360,000 tested, 1% active; AID 504660; further: 0% is about no effect
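Agonism was scored from calcium flux recorded over 180 s (1 read/s) after pintool compound addition, following a 10-cycle baseline. Cells were inducible force-coupled HEK293 TREx D1, plated overnight at 30 C and loaded with no-wash calcium dye.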
D1 antagonist – human D1 dopamine receptor antagonism | P21728 | AID 504652 | HEK293 TREx D1 cells, calcium flux, dopamine EC80; hits give low values | activity change, negative = inhibition, % at 10 µM | 360,000 tested, 3.2% active; in the data active means activity change below about -30%; further: on the % scale 0 is the no-effect control and ±100 the full control effect
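Allosteric or orthosteric antagonism assessed as attenuation of the calcium response to EC80 dopamine, added 180 s after compound, in induced HEK293 Trex D1 cells loaded with no-wash calcium dye.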
TRHR enhancer – TRH receptor (human) allosteric enhancement; P34981; TRHR cells, fluo-8 calcium fluorescence, EC20 TRH enhancement; enhancement, % at 2 µM; 360,000 tested, 0.66% active; in the data active means enhancement above about 30%; further: 0% is about no effect
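Enhancer read-out: after compound pinning and an initial kinetic agonist-mode read, an EC20 of TRH (10 nM final) was injected and fluo-8 calcium signal (Ex 480/Em 530) followed at 1 s/cycle for 100 cycles in TRHR-expressing cells.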
The depositor's hits bear a star; ? = inconclusive; nt = no result given. Shown are actives, neighbours in structure and some others; about 4.4% of the full set was active somewhere. Unless noted, no stated cut-off is given here; in the data, active means activation above about 30%; inactive means the rest.

SMILES	USP1-UAF1 inh	TRHR ag	D1 potentiator	D1 ag	D1 antagonist	TRHR enhancer
Cc1cc(C)nc(/N=C(\N)Nc2ccc(S(=O)(=O)O)cc2)n1	-19.2%	0.3	-1.4	2.1	5.2	-12.1
COc1ccc(-c2nnn(CC(=O)N(Cc3ccco3)C(C(=O)NCC3CCCO3)c3ccco3)n2)cc1 (centres undefined)	-10.5%	-0.1	-5.4	0.4	3.6	0.2
c1ccc(CSc2snnc2-c2ccccc2)cc1	-9.8%	0.5	5.5	1.2	-17.0	-1.9
COc1ccc(C(=O)NCCc2csc(-c3ccc(Cl)cc3)n2)c(OC)c1	-23.3%	0.5	-3.2	10.6	10.6	36.4*
COc1ccc2nc(/C(C#N)=C\c3ccc(C(=O)O)cc3)[nH]c2c1	-8.1%	14.6	-0.9	10.8	6.3	-5.4
CCCNC(=O)c1ccc2c(=O)c(O)c(-c3ccc(F)cc3)[nH]c2c1	?	2.0	-9.1	1.2	-58.6*	1.6
O=C1Nc2ccccc2N(O)N1c1ccc(S(=O)(=O)Nc2ccccn2)cc1	-2.5%	0.2	-2.0	0.3	-50.1*	-3.7
CCOc1ccc(NC(=O)CN(C)C(=O)c2ccc(=O)[nH]c2)cc1OCC	-5.0%	0.8	-20.9	0.9	-77.3*	2.4
COc1ccc(Cl)cc1S(=O)(=O)NCCCn1ccnc1	-0.8%	0.5	1.9	1.2	0.7	22.3
Cc1nn2c(N3CCCC3)c3c(nc2c1-c1ccccc1)CCC3	-24.5%	-0.9	-1.1	0.0	0.2	-2.4
C=CCC1=C/C(=C\c2c(N)n3nc(CC(=O)N4CCCC4)sc3nc2=O)C=C(OC)C1=O	-10.1%	186.7*	3.5	109.1*	3.0	7.0
O=C(Nc1ccc(Oc2ccc(Br)cc2)cc1)C1=CC=CN2CCS(=O)(=O)N=C12	-12.4%	1.2	-9.3	10.5	-47.6*	3.2
Nc1[nH]n2c(=O)c3c(nc2c1N=Nc1ccc(Cl)cc1)CCCC3	-0.2%	1.2	-13.8	1.6	-49.8*	0.4
Cc1ccc(-c2cc(C(=O)NCCc3ccccc3)c3ccccc3n2)cc1C	-12.5%	0.0	-2.1	1.9	-30.8*	-0.1
Cc1cc(-c2ccccc2)c2c3c(c(-c4ccccc4)n2n1)c(=O)n(C)c(=O)n3C	36.9%	0.2	-0.5	0.6	-68.3*	-14.2
CC(CNC(=O)Cn1ccc2cc(S(=O)(=O)N3CCCCC3)ccc21)c1ccccc1 (centres undefined)	-16.9%	0.2	-1.2	5.1	-9.9	-7.2
COc1cccc(CNC(=O)CSc2nc3ccccc3nc2Cc2ccc(C)cc2)c1OC	-14.0%	0.2	-2.4	4.0	5.2	32.8*
COC1=CC(=Cc2c(N)n3nc(CC(=O)N4CCOCC4)sc3nc2=O)C=C(OC)C1=O	-25.1%	-0.4	1.5	190.7*	0.0	8.4
COc1ccc(C(=O)CCC(=O)N2CCN(c3cccc(Cl)c3)CC2)cc1	-12.9%	-0.2	-3.8	11.6	-32.9*	-6.0
Cc1ccc(NS(=O)(=O)c2cc(C(=O)NCc3ccccn3)ccc2Cl)cc1C	7.9%	-0.8	-4.5	0.8	-30.9*	-3.0
COc1ccc(C2C=C(c3ccccc3)Nc3nc(NC(=O)c4cccc([N+](=O)[O-])c4)nn32)cc1 (centres undefined)	-10.5%	0.0	3.1	1.1	1.4	-1.6
Cc1nn(Cc2ccccc2)c2sc(C(=O)NCc3cccnc3)cc12	-16.2%	0.2	-9.5	1.9	-47.4*	2.2
CC(NC(=O)COC(=O)c1cc(NS(=O)(=O)c2ccc(Cl)c([N+](=O)[O-])c2)ccc1O)C1CC2CCC1C2 (centres undefined)	-25.8%	0.2	-6.6	6.5	-31.4*	-12.9
COc1cc2c(cc1OC)C(COc1ccc(C(C)C)cc1)N(C(=O)COc1ccccc1)CC2 (centres undefined)	-28.6%	0.6	-1.8	7.1	-9.9	6.7
O=C(CSC(=S)N1CCCC1)N1CCN(S(=O)(=O)c2cccc([N+](=O)[O-])c2)CC1	5.4%	0.1	-4.5	4.8	-32.9*	-11.3
SMILES	USP1-UAF1 inh	TRHR ag	D1 potentiator	D1 ag	D1 antagonist	TRHR enhancer
CC(=O)N(C(C)=O)N1C(=O)c2cccc3c(N4CCOCC4)ccc(c23)C1=O	-16.6%	14.6	-2.9	30.6*	-1.8	-0.5
Cc1ccc(NC(=O)Cc2coc3ccc(C(C)C)cc23)c(C)c1	-8.0%	0.1	1.6	5.3	-8.7	-0.5
Cc1cccc(Cn2c(COc3ccc(Cl)cc3)nc3ccccc32)c1	-18.9%	3.8	-2.6	32.4*	-9.5	-0.4
Cc1cccc2cncc(OCc3nnc(SC(F)F)n3C)c12	-11.7%	-0.3	-1.3	1.5	10.3	40.9*
COc1ccc(Cn2cc([N+](=O)[O-])nc2C)cc1[N+](=O)[O-]	-4.8%	0.2	-1.5	1.8	7.4	3.6
O=C(COC(=O)c1ccc(O)cc1O)Nc1ccc2ccccc2c1	-23.0%	0.2	-3.3	5.1	-37.3*	-6.3
COc1cc(Br)c(C2CC(=O)Nc3cc(OC)c(OC)c(OC)c32)cc1OC (centres undefined)	-8.4%	1.5	-1.4	3.4	5.7	3.0
O=C(Nc1ccc(C(=O)NCCCN2CCN(c3ccc(F)cc3)CC2)cc1)C1=CSCCO1	-24.0%	10.0	-16.9	62.5*	-78.5*	-2.7
C/C(N)=C(/C#N)C(=O)COC(=O)c1ccc(O)cc1	-15.9%	0.4	-2.5	1.3	-2.8	-5.7
Cc1ccc(C(=O)NC2CCC(C)CC2)s1 (centres undefined)	-6.7%	0.2	-4.6	1.0	-1.0	-6.8
CCN1CCN(c2csc3ccc(Br)cc3c2=O)CC1	-17.4%	0.7	-0.7	2.4	13.4	1.7
O=C(NCc1n[nH]c(=S)n1Cc1ccccc1)c1ccc(Cl)cc1Cl	-17.1%	-0.2	-0.3	4.5	-31.4*	2.5
Cc1ccc(N/C(N)=N/c2nc3c(c(=O)[nH]2)CCCC3)c(C)c1	5.8%	-0.4	-7.6	1.0	3.7	0.7
CCCCn1nc(C(=O)N(CCOC)c2c(N)n(CCCC)c(=O)[nH]c2=O)c2ccccc2c1=O	-19.5%	-0.5	nt	5.7	-30.4*	5.7
Nc1cnn(Cc2ccc(F)cc2)c1	-8.8%	0.0	-1.1	2.5	-0.5	-2.9
CCOCCn1c(SCc2ccc(C)cc2)nc2c1c(=O)[nH]c(=O)n2C	6.2%	-1.3	-9.7	-1.2	-38.0*	20.7
COc1ccc(-c2onc(C)c2C)cc1S(=O)(=O)NC1CCCCC1	-14.3%	0.4	0.5	0.5	20.7	14.6
O=c1c2ccccc2oc2nc(-c3ccco3)n(-c3ccccc3)c(=O)c12	-3.0%	0.2	-5.5	5.4	8.3	1.7
Cc1cc2c(n1-c1ccc(C(=O)NCc3ccccc3Cl)cc1)CCCC2	-9.2%	0.1	1.7	0.1	-10.9	0.6

Source: PubChem
